# From PubChem BioAssay
# Sampled rows, rich in hits. Any-hit rate of the full collection: about 11%.
# G9a inh: inhibitors of human histone lysine methyltransferase G9a. Q96KQ7. G9a H3K9 monomethylation, AlphaScreen, 2 h. Potency, µM (highest dose often 102 µM), without a hit: at the highest dose activity, negative = inhibition, most hits filed as inhibitors. 350,000 compounds, 8.8% hits. AID 504332; also: potency is read from the fitted curve at half-maximal effect; % is scaled to controls: 0 for no effect and ±100 for the full control effect; nearly all actives have a fitted effect of over 75% in size
#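 Using a bead-based AlphaScreen, monomethylated H3K9 product from 2 h room-temperature reactions (G9a 20 nM, peptide 500 nM, SAM 20 uM) was detected with 0.5 ug/mL rabbit anti-H3K9me1 antibody.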
# L3MBTL1 inh: L3MBTL1 (human) inhibition; Q9Y468; AlphaScreen L3MBTL1–H3K9me1 peptide binding; Potency, µM (doses to about 57.1 µM), for the others: at the top dose activity, negative = inhibition, most hits filed as inhibitors; 230,000 compounds, 0.66% hits; also: potency is read from the fitted curve at half-maximal effect; % is scaled to controls: 0 for no effect and ±100 for the full control effect; nearly all actives have a fitted effect of over 60% in size
#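 AlphaScreen assay: L3MBTL1 (50 nM final) was preincubated 30 min at room temperature with biotinylated H3(1-15)K9me1 peptide (75 nM final), then 30 min with library compounds; streptavidin donor and nickel chelate acceptor beads (10 ug/mL final) added, 30 min dark.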
# PI5P4Ka inh: PI5P4K alpha (human) kinase inhibition | P48426 | PI5P4Kalpha enzyme, ADP-Glo luminescence, 60 min; active compounds read low | max response, % | 330,000 compounds, 1.2% hits | AID 652105; active = max response of -50% or lower; inconclusive = between -30% and -50%; inactive = -30% or higher; also: value at the top dose of about 77 µM; % is scaled to controls: 0 for no effect and ±100 for the full control effect
#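 Controls without substrate or without enzyme flank wells where PI5P4Kalpha converts substrate using 5 microM ATP (final). Incubation lasts 60 minutes at room temperature; ADP formed is read by ADP-Glo luminescence.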
# BAZ2B inh: BAZ2B (human) inhibition. Q9UIF8. Potency, µM (titrated, usually from 114 µM), for inactives: at the highest dose activity change, negative = inhibition, most hits filed as inhibitors. AlphaScreen BAZ2B-H3K14Ac peptide displacement. 360,000 compounds, 4.4% hits; also: potency is read from the fitted curve at half-maximal effect; % is scaled to controls: 0 for no effect and ±100 for the full control effect; nearly all actives have a fitted effect of over 60% in size
#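 In this displacement format the biotinylated H3(5-23) peptide acetylated at Lys14 serves as ligand at 50 nM, with BAZ2B at 50 nM in PBS pH 7.4 containing 0.01% Tween-20. Donor and acceptor beads are 10 ug/mL final.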
# JMJD2A Tudor inh: inhibitors of human JMJD2A Tudor domain. Potency, µM (top dose mostly 114 µM), inactives show at the highest dose activity change, negative = inhibition, hits mostly inhibitors. O75164. AlphaScreen JMJD2A-Tudor / H3K4me3 peptide binding. 390,000 compounds, 4.4% hits; also: potency is read from the fitted curve at half-maximal effect; % is scaled to controls: 0 for no effect and ±100 for the full control effect; nearly all actives have a fitted effect of over 50% in size
# HP1b binding inh: HP1-beta chromodomain-methylated histone interaction inhibition. P83916. AlphaScreen HP1-beta / biotin-H3K9me3 peptide binding. Potency, µM (series often up to 114 µM), without a hit: at the highest dose activity change, negative = inhibition, hits mostly inhibitors. 390,000 compounds, 0.56% hits; also: potency is read from the fitted curve at half-maximal effect; nearly all actives have a fitted effect of over 70% in size
#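 Compound inhibition of the preformed complex between 50 nM HP1-beta and 50 nM biotinylated H3K9me3 peptide was read by AlphaScreen. Buffer was PBS pH 7.4 with 0.01% Tween-20. Incubations ran 30 min at room temperature, with 10 ug/mL donor/acceptor beads.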
# * marks the source's active call; other numbers are inactive results; ? = inconclusive; nt = no result shown; [ ] = another dose, or the depositor's remark. Unless noted, calls follow the shape of the dose curve; as a rule, active = well fitted inhibition curve with a large enough effect; inconclusive = small, poorly fitted or top-dose-only effect; inactive = no such curve, though single readings can be large or run the other way.
SMILES,G9a inh,L3MBTL1 inh,PI5P4Ka inh,BAZ2B inh,JMJD2A Tudor inh,HP1b binding inh
Cc1ccc(O)c(CNc2cnc3ccccc3c2)c1,8%,0%,0,?,-11%,29%
CN(C)c1ccc(/C=N/N2CCN(Cc3ccccc3Cl)CC2)cc1,?,1%,15,50µM*,32µM*,?
COc1ccc(C(=O)/C=C/c2ccc(OCc3ccccc3)cc2)cc1CSCC(=O)O,56%,nt,-21,-6%,56µM*,-17%
Cc1c(C)n(C(=O)CN2CCN(c3ccccc3)CC2)c2ccccc12,50µM*,nt,-1,?,?,-19%
O=C(CN1C(=O)COc2ccc(S(=O)(=O)N3CCOCC3)cc21)N1CCN(c2ccc(Cl)cc2)CC1,0%[59 µM],nt,nt,-21%,-27%,6%
O=C(OC[C@H]1O[C@@H](OC(=O)c2cc(O)c(O)c(OC(=O)c3cc(O)c(O)c(O)c3)c2)[C@H](OC(=O)c2cc(O)c(O)c(OC(=O)c3cc(O)c(O)c(O)c3)c2)[C@@H](OC(=O)c2cc(O)c(O)c(OC(=O)c3cc(O)c(O)c(O)c3)c2)[C@@H]1OC(=O)c1cc(O)c(O)c(OC(=O)c2cc(O)c(O)c(O)c2)c1)c1cc(O)c(O)c(OC(=O)c2cc(O)c(O)c(O)c2)c1,1.4µM*,0.1µM*,nt,0.79µM*,nt,nt
Cc1c(NC(=O)c2ccco2)c(=O)n(-c2ccccc2)n1C,8%,4%,-4,11%,-8%,35%
Cc1ccc2c(CNCc3ccc(C)o3)c(C(=O)O)n(Cc3ccc(F)cc3)c2c1,?,nt,nt,50µM*,?,-5%
O=C(CSc1nc(-c2ccc(F)cc2)[nH]c1-c1ccc(F)cc1)Nc1ccc2c(c1)OCO2,13%[59 µM],nt,nt,?,-13%,46%
O=C(OCC1CCCO1)c1ccc2c(c1)N(Cc1ccccc1F)C(=O)c1ccccc1S2(=O)=O (stereo not drawn),-4%[59 µM],nt,nt,-2%,-19%,29%
Cc1ccc(-c2nc(CCNC(=O)C(=O)Nc3ccc(F)cc3F)cs2)cc1,7%[59 µM],nt,nt,3%,5%,31%[57 µM]
Nc1[nH]n(-c2ccccc2)c(=O)c1N=Nc1ccccc1,4.5µM*,?,16,7.9µM*,13µM*,?
CCOC(=O)c1cc2c(=O)n3ccccc3nc2n(C(C)C)c1=NC(=O)c1cc2ccccc2o1,14%[59 µM],nt,nt,13%,8%,60%
CCN(CC)c1ncnc2c1cnn2Cc1ccc(C)cc1,-4%,nt,-6,16%,-11%,3%
CC(C)(C)c1ccc(C(=O)N2CCN(Cc3cc(=O)n4nc(-c5ccccc5F)sc4n3)CC2)cc1,-3%[59 µM],nt,nt,2%,6%,28%[57 µM]
CN1C(=O)N(CC(=O)Nc2cccc(S(=O)(=O)N(C)c3ccccc3)c2)C(=O)C12CCCCC2,56µM*,-12%,-7,5%,-28%,3%
O=c1[nH]n(-c2ccccc2Cl)c(=O)c2ccccc12,-6%,nt,3,3%,-4%,25%
CC(C)(C)NC(=O)C(=O)NNC(=O)c1ccco1,-31%,-3%,-1,56µM*,-18%,51%
COC(=O)c1c(NC(=O)CSc2ncn[nH]2)sc(C)c1C,4µM*,0%,0,1%,-12%,15%
C/C(=N\NC(=O)c1cc2ccccc2cc1O)c1ccccn1,nt,nt,-54*,10µM*,18µM*,20%[57 µM]
CCC(Sc1nc2ccccc2c2nc(CCc3c(C)n[nH]c3C)nn12)C(=O)Nc1ccc(OC)cc1 (stereo not drawn),0%[59 µM],nt,nt,-11%,-18%,21%
CC(C)(C)/C(O)=C/c1nc2ccccc2oc1=O,nt,15%,2,5%,-1%,17%
COc1cc(N2CCCC2)c(OC)cc1/C=C(/C#N)c1ccc(Br)cc1,2.8µM*,nt,nt,13µM*,20µM*,?
CN(C(=O)CSc1nc(-c2ccccc2)cn1N)C(c1ccccc1)c1ccccc1,18µM*,nt,nt,45µM*,?,-26%
S=c1[nH]nc(CSc2nc3ccccc3s2)n1C1CCCCC1,10µM*,-8%,-11,?,?,-20%
SMILES,G9a inh,L3MBTL1 inh,PI5P4Ka inh,BAZ2B inh,JMJD2A Tudor inh,HP1b binding inh
Cc1nn(CC(=O)Nc2ccc(OC(F)(F)F)cc2)c(=O)c2c(C)n(-c3ccc(Cl)cc3)nc12,9%[59 µM],nt,nt,3%,-11%,16%[57 µM]
Cc1cccc(N(CC(N)=O)C2SC(=O)N(Cc3cccc(C(=O)O)c3)C2=O)c1 (stereo not drawn),-4%[59 µM],nt,nt,6%,-12%,25%
O=C(COC(=O)c1ccc(Cl)cc1O)Nc1cccnc1Cl,50µM*,-2%,4,0%,-6%,12%
COc1ccc([C@@H]2C=C(C(=O)O)O[C@H](OCCCCO)C2)cc1,-10%[12.7 µM],nt,-1,79µM*,?,34%
COc1cc2c(cc1OC)CN(Cc1cc(=O)oc3c(C)c(C)ccc13)CC2,25µM*,-11%,0,-25%,-30%,22%
Nc1ccc2nc(SCc3ccccc3F)sc2c1,22µM*,nt,-28,?,25µM*,?
COc1cc(N=Nc2ccccc2C(=O)O)ccc1O,50µM*,?,-13,-34%,-7%,14%
Oc1ccc(O)c(Cc2nc3ccccc3[nH]2)c1,3.2µM*,-18%,-8,-34%,10µM*,?
CC(=O)NCCN=C(C)c1sc2ccccc2c1O,18µM*,-5%,-3,-6%,-23%,-5%
Cn1c2ccccc2c2cnn(CC(=O)Nc3ccccc3C(F)(F)F)c(=O)c21,-2%[59 µM],nt,nt,-2%,-8%,30%
COc1ccc(/C=C2/S/C(=N/S(=O)(=O)Cc3ccccc3)NC2=O)cc1OC,nt,2%,-2,-9%,-13%,15%
Cc1ccc(C(=O)/C=C/c2ccc3c(c2)OCCO3)c(O)c1,40µM*,-8%,31,?,32µM*,?
O=C1NN(c2ccccc2)C(=O)/C1=C/c1ccc(-c2ccc(Cl)c(C(=O)O)c2)o1,18µM*,nt,-16,50µM*,56µM*,?
COc1ccc(N2CCN(C(=O)CN3C(=O)NC(c4ccc(OC)cc4)(c4ccc(OC)cc4)C3=O)CC2)cc1,nt,nt,-6,-18%,?,-12%
COCCN(CCOC)C(=O)C12CCC(C)(C(=O)C1)C2(C)C (stereo not drawn),50µM*,-4%,nt,-5%,-10%,10%
COc1cc2c(cc1OC)C(c1ccc(-c3cc(Cl)ccc3Cl)o1)=NCC2,?,nt,-1,?,?,5%
CCOC(=O)c1c(C)[nH]c(CCC(=O)Nc2ccc(C)c(F)c2)c1C,7%[59 µM],nt,nt,0%,-1%,22%[57 µM]
Cc1ccccc1Cn1c(=O)n(CCC(=O)NCc2ccco2)c(=O)c2sccc21,-4%[59 µM],nt,nt,-10%,0%,29%
CCCC(=O)N(Cc1cc(=O)[nH]c2ccccc12)c1ccccc1C,35µM*,nt,-16,0%,?,1%
O=C1/C(=C/c2ccncc2)SC(=S)N1C1CCCCC1,-1%[59 µM],2%,2,-28%,-18%,2%
CCOC(=O)Cc1csc(NC(=O)c2ccc(NC(C)=O)cc2)n1,?,-4%,6,-37%,20µM*,16%
